The sample as a whole holds a higher share of hits than the screen did.
p53null 39C kill – qHTS Screen for Compounds that Selectively Target Cancer Cells with p53 Mutations: Cytotoxicity of p53 Null Cells at the Nonpermissive Temperature. Potency, µM (series often up to 46.1 µM), for the others: at the highest dose activity, negative = cell killing, hits mostly cytotoxic. H1299 p53-null (neo) cells, 39C, ATPlite viability, 24 h. 0.97% of 55,000 active;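 also: potency is read from the fitted curve at half-maximal effect; 0% = DMSO only and -100% = full killing by 100 µM tamoxifen; nearly all actives have a fitted effect of over 50% in size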
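Temperature-shift cytotoxicity format: compound titrations on p53-null or A138V-expressing H1299 cells held 24 hr at 39C, cell ATP then measured, AC50 from Hill model.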
NTMT1 inhibitor – Primary qHTS for Inhibitors of N-terminal methyltransferase 1 (NTMT1): MTaseGlo Assay; 2.5% of 59,000 active; N-terminal Xaa-Pro-Lys N-methyltransferase 1 (Homo sapiens), Q9BV86; Potency, µM (series often up to 114 µM), for inactives: at the top dose activity change, negative = inhibition, actives largely listed as inhibitors; NTMT1 MTase-Glo SAH luminescence, purified enzyme;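 also: potency is read from the fitted curve at half-maximal effect; plate controls were DMSO vehicle for no effect and no enzyme for full effect; nearly all actives have a fitted effect of over 65% in size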
Target sequence (Q9BV86 whole entry, looked up): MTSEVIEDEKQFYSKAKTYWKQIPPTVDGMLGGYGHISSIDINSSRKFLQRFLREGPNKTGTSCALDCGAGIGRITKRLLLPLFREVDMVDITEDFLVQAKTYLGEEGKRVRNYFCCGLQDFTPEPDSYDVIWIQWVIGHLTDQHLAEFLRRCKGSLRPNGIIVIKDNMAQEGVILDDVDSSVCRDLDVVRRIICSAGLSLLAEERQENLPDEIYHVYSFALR
SKOV3 invasion – Primary qHTS assay for Inhibitors of ovarian cancer metastasis using an organotypic tumor microenvironment (TME) model; Potency, µM (top dose mostly 45.8 µM), for inactives: top-dose activity change, negative = inhibition, usual class: inhibitors; AID 1963576, 2024; SKOV3ip1-GFP adhesion/invasion on 3D omental model, fluorescence; 0.1% of 46,000 active;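 also: potency is read from the fitted curve at half-maximal effect; plate controls were DMSO wells for no effect and tomatine positive control wells for full effect; nearly all actives have a fitted effect of over 65% in size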
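Primary human omental fibroblast/mesothelial 3D culture pre-formed 48 h. SKOV3ip1-GFP cells added with compounds (0.36-46 umol/L), incubated 2 h RT/16 h 37 C, fixed; GFP cells quantified at 488/509 nm.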
p53null 32C tox – qHTS Screen for Compounds that Selectively Target Cancer Cells with p53 Mutations: Cytotoxicity of p53 Null Cells at the Permissive Temperature. H1299-neo p53 null cells, ATP luminescence, 24 h, 32C. Potency, µM (doses to about 46.1 µM), without a hit: at the highest dose activity change, negative = cytotoxicity, most hits filed as cytotoxic. 0.62% of 55,000 active;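 also: potency is read from the fitted curve at half-maximal effect; 0% = DMSO only and -100% = full killing by 100 µM tamoxifen; nearly all actives have a fitted effect of over 55% in size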
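H1299-neo, 600 cells/well; overnight 37C; cpd up to 46 uM, 24 h at 32C; ATPlite luminescence after 20 min RT; normalized to DMSO (0%) and tamoxifen 100 uM (100% kill); Hill-fit AC50.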
DYRK1A KinaseGlo – Assay for Inhibitors of Dual-Specificity Tyrosine-(Y)-Phosphorylation Regulated Kinase 1A (Kinase-Glo assay); shares compounds with NTMT1 inhibitor; recombinant DYRK1A, Kinase-Glo ATP depletion luminescence; Potency, µM (top dose mostly 76.9 µM), for the others: at the top dose activity change, negative = inhibition, hits mostly inhibitors; 80% of 100 active; AID 2705, 2010
CLK4 KinaseGlo – Confirmation Assay for Inhibitors of CDC-like Kinase 4 (Kinase-Glo Assay): SAR round 2; shares compounds with NTMT1 inhibitor; 90% of 90 active; Potency, µM (highest dose often 76.9 µM), without a hit: at the highest dose activity, negative = inhibition, actives largely listed as inhibitors; recombinant Clk4, Kinase-Glo ATP luminescence, 4.5 h
Target sequence (Q9HAZ1 whole entry, looked up): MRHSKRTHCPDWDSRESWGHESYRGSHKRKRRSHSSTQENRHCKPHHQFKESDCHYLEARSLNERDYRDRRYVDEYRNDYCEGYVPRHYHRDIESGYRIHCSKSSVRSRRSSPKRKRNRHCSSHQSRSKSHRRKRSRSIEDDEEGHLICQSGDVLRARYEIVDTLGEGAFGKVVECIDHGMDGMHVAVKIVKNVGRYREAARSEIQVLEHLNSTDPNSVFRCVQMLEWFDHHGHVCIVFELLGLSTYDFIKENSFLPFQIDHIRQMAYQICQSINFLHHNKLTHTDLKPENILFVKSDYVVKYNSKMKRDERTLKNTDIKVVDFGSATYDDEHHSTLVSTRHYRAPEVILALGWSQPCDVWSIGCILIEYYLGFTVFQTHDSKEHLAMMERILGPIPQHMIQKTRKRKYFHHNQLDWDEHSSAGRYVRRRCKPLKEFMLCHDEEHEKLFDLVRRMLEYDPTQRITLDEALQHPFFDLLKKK
Sfp PPTase inh – qHTS Assay for Inhibitos of Bacillus subtilis Sfp phosphopantetheinyl transferase (PPTase): Chemistry Optimization Followup | shares compounds with NTMT1 inhibitor | Potency, µM (series often up to 114 µM), without a hit: at the highest dose activity change, negative = inhibition, actives largely listed as inhibitors | AID 540350, 2011 | purified Sfp PPTase enzyme activity, qHTS | 78% of 230 active
Bsub HM489 growth – qHTS for Inhibitos of Bacillus subtilis Sfp phosphopantetheinyl transferase (PPTase): Chemistry Optimization Followup in B. Subtilis HM489; shares compounds with NTMT1 inhibitor; Potency, µM (top dose mostly 114 µM), without a hit: top-dose activity change, negative = inhibition, most hits filed as inhibitors; 50% of 220 active; B. subtilis HM489 (acpS-) growth, BacTiter-Glo, 5 h; AID 540353, 2011
Sfp PPTase gel – Gel-Based Assay for Inhibitos of Bacillus subtilis Sfp phosphopantetheinyl transferase (PPTase): Chemistry Optimization Followup. shares compounds with NTMT1 inhibitor. purified Sfp PPTase, gel-based product detection. Potency, µM (titrated, usually from 250 µM), inactives show top-dose activity change, negative = inhibition, actives largely listed as inhibitors. 54% of 220 active. AID 540355, 2011
Sfp gel – qHTS Assay for Inhibitors of Bacillus subtilis Sfp phosphopantetheinyl transferase (PPTase): Gel Based Assay. shares compounds with NTMT1 inhibitor. purified Sfp PPTase, gel-based product detection. Potency, µM (doses to about 250 µM), without a hit: top-dose activity change, negative = inhibition, usual class: inhibitors. 90% of 45 active. AID 602362, 2012
Sfp inh SAR2 – qHTS Assay for Inhibitors of Bacillus subtilis Sfp phosphopantetheinyl transferase (PPTase): SAR Round 2; shares compounds with NTMT1 inhibitor; purified Sfp enzyme, PPTase activity, qHTS; Potency, µM (titrated, usually from 57.1 µM), without a hit: at the highest dose activity change, negative = inhibition, usual class: inhibitors; 87% of 230 active; AID 602370, 2012
hGST A1-1 inh – qHTS Assay for Inhibitors of Bacillus subtilis Sfp phosphopantetheinyl transferase (PPTase): SAR in hGST A1-1; shares compounds with NTMT1 inhibitor; 55 tested, under 10 active; Potency, µM (doses to about 114 µM), inactives show at the highest dose activity change, negative = inhibition, hits mostly inhibitors; hGST A1-1 enzyme activity counter-screen, qHTS
HSD17B4 counter – Extended Characterization of HPGD Inhibitors: Counterscreen Against HSD17b4. shares compounds with NTMT1 inhibitor. purified HSD17B4, estradiol/NAD+, NADH fluorescence. Potency, µM (titrated, usually from 57.1 µM), for the others: at the highest dose activity change, negative = inhibition, hits mostly inhibitors. 10% of 230 active. AID 743187, 2013
ALDH1A1 counter – Extended Characterization of HPGD Inhibitors: Counterscreen Against ALDH1A1; shares compounds with NTMT1 inhibitor; AID 743195, 2013; recombinant ALDH1A1, NADH fluorescence, propionaldehyde/NAD+; 93% of 230 active; Potency, µM (top dose mostly 57.1 µM), for inactives: at the highest dose activity change, negative = inhibition, usual class: inhibitors
NNMT counter – Counterscreen qHTS for Inhibitors of N-terminal methyltransferase 1 (NTMT1): NNMT MTaseGlo assay | shares compounds with NTMT1 inhibitor | NNMT MTase-Glo luminescence, SAH detection | Potency, µM (doses to about 57.1 µM), inactives show top-dose activity, negative = inhibition, hits mostly inhibitors | 10% of 120 active | AID 1645878, 2021
* hit, by the source's call; i = inactive; ? = inconclusive; / = no result given; ! = not active in a repeat; [ ] = remark or other dose. Calls follow the shape of the dose curve; as a rule, active = well fitted curve in the direction sought with a large enough effect; inconclusive = small, poorly fitted or top-dose-only effect, or another doubt; inactive = no such curve, though single readings can be large; an effect the other way counts as inactive or inconclusive.

SMILES	p53null 39C kill	NTMT1 inhibitor	SKOV3 invasion	p53null 32C tox	others
S=C(Nc1cc(Cl)ccn1)N1CCN(c2ccc3ccccc3n2)CC1	/	?	/	/	Sfp PPTase inh=?;Bsub HM489 growth=26µM*;Sfp PPTase gel=?;Sfp inh SAR2=7.2µM*;HSD17B4 counter=-23%;ALDH1A1 counter=i
CCOC(=O)C1CCN(c2ccc(NCc3ccc(-c4ccc(C#N)cc4)o3)cc2)CC1	/	-5%[57.5 µM]	/	/
CCN(CCO)C(=O)CC(c1ccccc1)c1cc(Br)ccc1O (stereo not drawn)	-11%	/	/	-4%
Cc1cc(C)nc(NC(=S)N2CCN(c3ccc([N+](=O)[O-])cc3Cl)CC2)c1	/	28µM*	/	/	Sfp PPTase inh=1.5µM*;Bsub HM489 growth=-17%;Sfp PPTase gel=2µM*;Sfp gel=1.5µM*;Sfp inh SAR2=0.81µM*;hGST A1-1 inh=0%;HSD17B4 counter=19µM*;ALDH1A1 counter=0.68µM*
Cc1ccnc(NC(=S)N2CCN(c3ccc(Cl)cc3Cl)CC2)c1	/	?	/	/	Sfp PPTase inh=1.9µM*;Bsub HM489 growth=8.3µM*;Sfp PPTase gel=13µM*;Sfp inh SAR2=0.73µM*;HSD17B4 counter=-18%;ALDH1A1 counter=5.4µM*
CCc1ccc(NC(=O)c2[nH]c(C)c(C(C)=O)c2C)cc1S(=O)(=O)Nc1ccc(C#N)cc1	/	17%	/	/
NC(=NCCCCCCN=C(N)/N=C(\N)Nc1ccc(Cl)cc1)/N=C(\N)Nc1ccc(Cl)cc1	/	25µM*!	/	/	NNMT counter=?
Cc1cc(C)nc(NC(=S)N2CCN(c3cc(Cl)c(Cl)cc3Cl)CC2)c1	/	?	/	/	Sfp PPTase inh=4.7µM*;Bsub HM489 growth=?;Sfp PPTase gel=5µM*;Sfp inh SAR2=3.2µM*;HSD17B4 counter=-22%;ALDH1A1 counter=22µM*
Cc1cc(C)nc(NC(=S)N2CCN(c3ccc(Cl)c(Cl)c3Cl)CC2)c1	/	?	/	/	Sfp PPTase inh=2.4µM*;Bsub HM489 growth=7.4µM*;Sfp PPTase gel=?;Sfp inh SAR2=0.73µM*;HSD17B4 counter=-23%;ALDH1A1 counter=19µM*
Cc1cc(C)nc(NC(=S)N2CCN(c3ccc4ncccc4c3[N+](=O)[O-])CC2)c1	/	?	/	/	Sfp PPTase inh=5.9µM*;Bsub HM489 growth=-21%;Sfp PPTase gel=-59%;Sfp inh SAR2=2.9µM*;HSD17B4 counter=-16%;ALDH1A1 counter=19µM*
CCOc1ccc(CCNC(=O)c2ccnn2Cc2cccc(C)c2)cc1OCC	/	13%	/	/
COc1cc(O)c(C(CC(=O)N2CCCC(C)(C)C2)c2ccc3c(c2)OCO3)c(OC)c1 (stereo not drawn)	/	16%	/	/
Cc1ccnc(NC(=S)N2CCNCC2)c1	/	?	/	/	Sfp PPTase inh=4%;Bsub HM489 growth=?;Sfp PPTase gel=-52%;Sfp inh SAR2=14µM*;HSD17B4 counter=10%;ALDH1A1 counter=27µM*
Cc1ccc(C)n1-c1cccc(-c2nn[nH]n2)c1	/	-27%[57.5 µM]	/	/
N#Cc1ccc(-c2ccc(=O)n(CC(=O)NCCc3ccccc3)n2)cc1	/	17%	/	/
O=C1NS(=O)(=O)c2cc(Br)ccc21	/	14%	/	/
Oc1cc(NCCN2CCOCC2)cc2cccnc12	/	-1%[57.5 µM]	/	/
CN1C2CCC1CC(OC(=O)[C@H](CO)c1ccccc1)C2 (stereo partly drawn)	/	2%[57.5 µM]	/	/
COc1ccc(-c2cc3c(C)nc(N)nc3n(C3CCC(OCCO)CC3)c2=O)cn1 (stereo not drawn)	/	0%	-17%	/	NNMT counter=?
Cc1ccnc(NC(=S)N2CCc3ccccc3C2)c1	/	?	/	/	Sfp PPTase inh=9.4µM*;Bsub HM489 growth=33µM*;Sfp PPTase gel=3.2µM*;Sfp inh SAR2=1µM*;HSD17B4 counter=47%;ALDH1A1 counter=3µM*
Cc1cccc(CNc2nc(-c3ccccc3C(F)(F)F)nc3ccccc23)c1	/	13%	/	/
Cc1ccc(-c2ccc(=O)n(CC(=O)N(C)C(C)c3ccco3)c2)cc1 (stereo not drawn)	/	-1%	/	/
Brc1cnc2nc(SCc3ccncc3)[nH]c2c1	/	18%	/	/
CC(=O)Nc1ccc(CNc2ncnc3ccc(-c4c(C)noc4C)cc23)cc1	/	0%[57.5 µM]	/	/

Compound activity deposited in PubChem by National Center for Advancing Translational Sciences (NCATS).
